# Rows were chosen to be rich in hits. Some 0.72% of all compounds tested hit in one or more screens of this group.
# Neddylation inh: inhibitors of cullin neddylation, primary screen, biochemical, TR-FRET, uHTS, NAE and Ubc12; NEDD8-conjugating enzyme Ubc12 (Homo sapiens) + NEDD8-activating enzyme E1 regulatory …; calls only at 25 µM; 360,000 compounds, 0.58% hits; AID 651699, 2012; in the data active = inhibition above about 36%
# Target sequence (P61081 whole entry, looked up): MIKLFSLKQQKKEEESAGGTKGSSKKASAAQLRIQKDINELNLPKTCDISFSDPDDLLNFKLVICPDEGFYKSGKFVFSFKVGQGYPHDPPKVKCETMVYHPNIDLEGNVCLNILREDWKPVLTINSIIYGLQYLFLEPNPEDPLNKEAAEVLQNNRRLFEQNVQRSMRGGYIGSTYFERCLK
# Target sequence (Q13564 whole entry, looked up): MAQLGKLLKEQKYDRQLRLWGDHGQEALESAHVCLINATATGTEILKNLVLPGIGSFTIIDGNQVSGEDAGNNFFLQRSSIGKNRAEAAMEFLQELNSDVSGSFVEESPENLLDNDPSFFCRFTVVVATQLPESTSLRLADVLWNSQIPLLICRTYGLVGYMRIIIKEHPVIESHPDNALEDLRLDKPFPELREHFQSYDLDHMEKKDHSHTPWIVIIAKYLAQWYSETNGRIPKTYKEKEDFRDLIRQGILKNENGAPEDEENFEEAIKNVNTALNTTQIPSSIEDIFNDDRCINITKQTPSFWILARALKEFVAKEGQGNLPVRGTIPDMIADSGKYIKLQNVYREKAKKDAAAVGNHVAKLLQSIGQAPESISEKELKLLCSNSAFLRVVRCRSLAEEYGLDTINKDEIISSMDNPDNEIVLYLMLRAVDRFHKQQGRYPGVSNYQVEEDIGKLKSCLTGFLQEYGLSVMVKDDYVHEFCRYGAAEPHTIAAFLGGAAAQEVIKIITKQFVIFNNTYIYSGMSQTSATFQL
# PKA-R1A activ: activators of PKA-R1A holoenzyme, primary screen, biochemical, fluorescence polarization, Cy5-IP20, bovine R1A, mouse PKAc; cAMP-dependent protein kinase type I-alpha regulatory subunit (Bos taurus) + …; PKA-R1A dissociation; scaled: DMSO 0%, 113 µM cGMP 100%; activation, % at 11.4 µM; 340,000 compounds, 0.083% hits; AID 504707, 2011;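 active = percent activation above the mean of all tested compounds plus 3 SD, cut at about 19% in these data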;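 also: higher means more PKAc released from R1A so a rise in polarization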
# PolyA inh: polyadenylation inhibitors in yeast reporter cells, primary screen, luminescence, S. cerevisiae | S. cerevisiae SKY197-pL101 polyadenylation reporter, beta-gal luminescence; efflux-impaired pdr1/pdr3 knockout yeast; score 100 = 6 SD above DMSO | activity score, % at 12 µM | 300,000 compounds, 0.02% hits;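 active = lowest replicate activity score at least 50, where 100 means six control SD above control mean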;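 also: yeast exposed to compound for 9 h at 30 °C; higher score means more reporter readthrough which indicates perturbed polyadenylation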
# PKA-R2B activ: activators of PKA-R2B holoenzyme, primary screen, biochemical, fluorescence polarization, Cy5-IP20, human. cAMP-dependent protein kinase catalytic subunit beta (Homo sapiens) + cAMP-dependent …. activation, % at 11.4 µM. 340,000 compounds, 0.079% hits. PKA-R2B holoenzyme dissociation; R2B truncated from residue 108, S112A mutant; 0% DMSO only, 100% 113 µM cGMP;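 active = activation above a cutoff set at the mean over all compounds plus 3 SD, cut at about 18% in these data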;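 also: higher means more holoenzyme dissociation and a rise in polarization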
# Neddyl conf: blockade of NEDD8 conjugation to cullin – biochemical, TR-FRET, single concentration, confirmation. shares compounds with Neddylation inh. TR-FRET cullin neddylation biochemical assay. calls only at 25 µM. 1,800 compounds, 13% hits. AID 652217, 2013; in the data active = inhibition above about 40%;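 also: neddylation substrate is the cullin 1 ring ligase complex with SKP2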
# Numbers without * were called inactive; i = inactive; nt = no result shown; + = active, no number.
SMILES,Neddylation inh,PKA-R1A activ,PolyA inh,PKA-R2B activ,Neddyl conf
c1csc(CNc2ncnc3ccc(-c4ccc5c(c4)OCCO5)cc23)c1,+,-3.4,nt,-12.9,nt
Cc1nn(CCO)c2nc(-c3cccs3)cc(C(F)(F)F)c12,nt,-3.8,-16.1,-3.3,nt
NC(=O)/C=C/C(=O)Nc1ccc(Cl)cc1,i,-0.6,-28.7,-5.7,nt
CCOC(=O)C1=C(C(=O)OCC)c2ccc(OC)c(OC)c2C1,+,-5.9,nt,-5.8,i
O=C(CN1c2cccc3cccc(c23)S1(=O)=O)N1CCN(c2ccc(F)cc2)CC1,i,-12.0,nt,-8.2,nt
O=C(NCc1ccccc1)c1cccc2c1C(=O)c1ccc(/C=C/c3ccccc3)cc1S2(=O)=O,i,1.7,nt,1.2,nt
N#C/C(=C\c1cn(Cc2ccc(C#N)cc2)c2ccccc12)C(=O)NCc1cccs1,+,-3.2,-0.9,-3.7,nt
Cc1csc2ncc(C(=O)NCCc3ccccc3)c(=O)n12,+,0.4,4.4,-9.6,i
CCc1cc2c3c(c(=O)oc2cc1OCC(=O)OC)CCCC3,+,10.2,1.6,-10.7,i
O=C(NNC1=Nc2ccccc2SC1)c1ccccc1F,i,-9.7,4.8,4.8,nt
CCOC(=O)/C(C#N)=C/c1c(Oc2cccc(C)c2)nc2c(C)cccn2c1=O,nt,-3.2,12.4,-2.6,nt
N#CC1(C#N)COC23CCCCC2C1(C#N)C(=N)O3 (stereo not given),+,-17.3,6.4,-0.5,nt
O=C(CN1c2cccc3cccc(c23)S1(=O)=O)NC1CCCCC1,i,-0.6,nt,2.8,nt
CN(C)CCCNc1ncnc2oc(-c3ccccc3)c(-c3ccccc3)c12,+,0.1,17.5,-4.5,i
Cc1ccc2c(c1)c1c3n2CC(=C2C(=O)OC(C)(C)OC2=O)NC3CCC1 (stereo not given),+,-8.2,20.0,-5.1,i
O=C(COC(=O)c1ccccc1O)Nc1cc(S(=O)(=O)N2CCCCCC2)ccc1Cl,+,-0.6,nt,4.8,nt
CC(=O)N1CCOc2ccc(S(=O)(=O)NCc3ccc(F)cc3)cc21,i,-2.2,17.3,-2.6,nt
Cc1ccc(SCC(=O)c2ccc(CC(=O)O)s2)cc1,i,nt,14.7,nt,nt
COc1cc(C(=O)NCc2cn3ccccc3n2)cc(OC)c1OC,i,-2.8,12.3,-10.9,nt
Cc1ccccc1C(=O)N1CCN(c2ccc(N3CCOCC3)nn2)CC1,+,-7.6,21.7,-10.0,nt
Cc1ccc(-n2nc(C)c(/C=N/n3c(C)n[nH]c3=S)c2Cl)cc1,+,-4.4,-8.8,1.3,i
C/C=C(\C)C(=O)OC1[C@H](OC(C)=O)C2(CO)C(CC1(C)C)C1=CCC3C4(C)CCC(O[C@@H]5O[C@H](C(=O)O)[C@@H](O[C@@H]6O[C@H](CO)[C@@H](O)[C@H](O)[C@H]6O)[C@H](O)[C@H]5O[C@H]5O[C@H](CO)[C@@H](O)[C@H](O)[C@H]5O)[C@](C)(CO)C4CCC3(C)[C@]1(C)C[C@H]2O (stereo not given in full),i,6.3,nt,10.0,nt
CC1CCCCC1NC(=O)c1ccc(S(=O)(=O)NCC2CCCO2)cc1 (stereo not given),i,-4.3,-26.1,-6.2,nt
Cc1ccc2nc(NCCCN3CCOCC3)c(C=NCCCN3CCOCC3)c(=O)n2c1,+,-5.0,8.8,-2.9,i
CC(C)NC(=O)c1cc2c(=O)n3ccccc3nc2s1,i,-1.1,4.1,-2.3,nt
SMILES,Neddylation inh,PKA-R1A activ,PolyA inh,PKA-R2B activ,Neddyl conf
CC[C@@H]1C(c2ccccc2)=NN(c2ccccc2)[C@H]1C(=O)N1CCOC1=O,+,-4.9,nt,-5.1,nt
O=C(COC(=O)c1cccc2ccccc12)NCC1CCCO1 (stereo not given),i,-7.5,-23.9,-2.0,nt
CSCCC(NC(=O)c1ccco1)C(=O)NCC(c1ccccc1)N(C)C (stereo not given),i,0.9,nt,-0.3,nt
CCN1CCN(c2ccc(S(=O)(=O)N3CCCCC3)cc2NC(=O)c2cccc(C(F)(F)F)c2)CC1,i,5.3,7.3,-12.8,nt
Cc1ccc(C(O)c2ncc(-c3ccccc3C)[nH]2)cc1F (stereo not given),i,nt,nt,nt,nt
COc1ccc2ccc(=O)oc2c1CC(=O)C(C)C,+,-14.1,nt,5.8,i
N#Cc1c2c(c(NCCOCCO)n3c1nc1ccccc13)CCCC2,+,-3.0,-5.3,-2.8,+
COc1ccccc1/C=N/Nc1cc(C)nc2ccc(C)cc12,+,-5.9,9.1,7.3,i
O=C(Nc1cccc(F)c1)c1cccnc1NCCc1ccccc1,+,-3.8,-18.7,0.1,i
CN(c1ccc(OCC(=O)NC2CCC(O)CC2)cc1)S(=O)(=O)c1ccc(Cl)cc1 (stereo not given),i,-0.4,nt,3.4,nt
CCCN(CCC)CCCNC(=O)c1cc2c(=O)n(C)c3ccccc3c2n1C,i,7.5,8.1,-0.9,nt
COc1cccc(/C=C/C(=O)N2CCN(S(=O)(=O)c3ccccc3)CC2)c1,+,2.4,nt,-1.6,i
C[C@H](NC(=O)c1ncn2c1c(=O)[nH]c1ccccc12)c1ccccc1,+,-11.1,nt,-7.9,+
Cc1ccc(-c2nc3ncccc3o2)cc1NC(=O)C(C)(C)C,+,-9.6,9.4,4.9,nt
O=C(Nc1ccc2nsnc2c1)c1cccs1,i,-1.1,-15.1,-4.1,nt
CCCN(CCC)CCCNC(=O)c1cn(CCOC)c(=O)c2c1c1ccccc1n2C,+,-9.1,1.3,-2.8,i
O=C(O)CCc1ccc(-c2cccs2)n1CC1CCCO1 (stereo not given),+,-2.4,-5.4,10.7,i
NC(=O)N/N=C\c1cc(Br)ccc1O,+,-8.9,-12.8,-1.7,i
O=C(CSc1nc2ccc(Cl)cc2[nH]1)Nc1ccc2[nH]c(=O)[nH]c2c1,i,-12.9,5.9,-2.9,nt
O=C(Nc1ccc2nc(-c3cccnc3)[nH]c2c1)C12CC3CC(CC(C3)C1)C2,nt,-2.5,6.2,11.4,nt
COc1ccc(O)c(C(=O)c2cnn(C(=O)c3cccc(N(C)C)c3)c2)c1,+,15.7,nt,-4.3,i
COc1ccc(-c2ccc3nnc(SCC(=O)NCC4CCCO4)n3n2)cc1 (stereo not given),+,-0.3,-18.0,10.7,nt
Cc1nc2c(C#N)cnn2c2c1CCN(Cc1ccccc1)N2C,i,9.8,-25.3,2.1,nt
O=C(c1ccc(NC(=S)NCc2ccco2)cc1)N1CCOCC1,i,-10.1,5.3,-11.8,nt
O=C(NCCc1ccccc1)c1ccc2c(c1)S(=O)(=O)N=C1CCCCCN12,i,5.3,nt,-0.3,nt
Cc1ccc(NC(=O)CN2C(=O)NC(C)(CC(C)C)C2=O)c(Br)c1 (stereo not given),i,-6.6,nt,0.0,nt

# Assay outcomes: PubChem BioAssay, several laboratories
